# Results filed as inconclusive are left out. A call without a number means that no potency is given here. Active and inactive are the calls of the source. Unless noted, calls come from the whole dose curve; as a rule, active = well fitted curve in the direction sought with a large enough effect; inconclusive = small, poorly fitted or top-dose-only effect, or another doubt; inactive = no such curve, though single readings can be large; an effect the other way counts as inactive or inconclusive.
# Tests used:
# [1] = Primary qHTS for inhibitors of nuclear receptor binding SET domain protein 2 (NSD2) in an isogenic RCH-ACV NSD2 p.E1099K mutant (9B) (AID 1645876); note: potency is the fitted concentration of half-maximal effect; nearly all actives have a fitted effect of over 70% in size
# [2] = Primary qHTS for inhibitors of nuclear receptor binding SET domain protein 2 (NSD2) in an RCH-ACV wild type WT cells (2C) (AID 1645877); note: potency is the fitted concentration of half-maximal effect; nearly all actives have a fitted effect of over 70% in size
# [3] = qHTS drug screen for cell cycle checkpoint inhibitors in PARPi-resistant BRCA-mutant ovarian cancer cell lines. (AID 1963452; calls by dose curve; note: potency is the fitted concentration of half-maximal effect); details: PEO1/OlaR viability, CellTiter-Glo luminescence, 96 h; for Z-AUC: stronger effect = lower value
# Outline: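 PEO1, PEO4 and PEO1/OlaR ovarian cancer cells, 600 per well, exposed 96 h at 37C to a dilution series. Viability read by CellTiter-Glo luminescence, normalized to DMSO and empty wells; activity summarized as Z-AUC.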
# [4] = qHTS assay to identify inhibitors of the type 1 interferon - major histocompatibility complex class I in skeletal muscle: Counter screen cell viability and HiBit confirmation (AID 1347412); details: iHSKM muscle cells + IFN-b, HiBiT or CellTiter-Glo, 24 h; for activity change, negative = inhibition: at 45.9 µM (top of the series); note: potency is the fitted concentration of half-maximal effect; for all read-outs here: nearly all actives have a fitted effect of over 60% in size
# Outline: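 Luminescence read-out: Nano-Glo HiBiT lytic signal from C-terminally HiBiT-tagged HLA-B in CRISPR-edited human myoblasts, plus CellTiter Glo ATP as viability counter screen. IFN-beta 4.0 ng/ml; 24 hrs treatment at 37 C, 5% CO2.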
# [5] = Validation of Assay for Modulators of Lamin A Splicing (AID 1459; active = well fitted curve in the direction sought with a large enough effect in the signal ratio; the % refers to the signal ratio;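 note: cells exposed to compound for two days before reading; ratio rise marks activators and ratio drop marks inhibitors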)
# Outline: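 HeLa S3 lamin A-EGFP/DsRed2 stable clone, 600 cells/well, Opti-MEM 2% FBS; compounds by pin tool; 48 hrs, 37 °C/5% CO2; Acumen 488 nm scan, objects 10-100 um; GFP/RFP intensity ratio.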
# [6] = qHTS Assay for Lipid Storage Modulators (AID 1519; calls by dose curve); details: Drosophila S3 cells, BODIPY lipid droplet/cell ratio, laser cytometry, cells loaded with oleic acid; for activity change, negative = inhibition: at 57.5 µM (top of the series)
# Outline: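 Cells seeded at 5,000 per well were treated with compounds over a concentration series and loaded with oleic acid (400 uM, as added). Lipid droplet fluorescence (488 nm excitation, 500-530 nm channel) was read by laser-scanning cytometry and normalized to 20 uM Triacsin C.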
# [7] = target: DNA repair nuclease/redox regulator APEX1 (Homo sapiens) (UniProt P27695); experiment: qHTS Validation Assay for Inhibitors of the Human Apurinic/apyrimidinic Endonuclease 1 (APE1) (AID 1705;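 note: TAMRA fluorescence gain over two minutes as APE1 cuts a quenched THF abasic duplex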)
# Sequence of DNA repair nuclease/redox regulator APEX1 (Homo sapiens) (P27695 whole entry, looked up): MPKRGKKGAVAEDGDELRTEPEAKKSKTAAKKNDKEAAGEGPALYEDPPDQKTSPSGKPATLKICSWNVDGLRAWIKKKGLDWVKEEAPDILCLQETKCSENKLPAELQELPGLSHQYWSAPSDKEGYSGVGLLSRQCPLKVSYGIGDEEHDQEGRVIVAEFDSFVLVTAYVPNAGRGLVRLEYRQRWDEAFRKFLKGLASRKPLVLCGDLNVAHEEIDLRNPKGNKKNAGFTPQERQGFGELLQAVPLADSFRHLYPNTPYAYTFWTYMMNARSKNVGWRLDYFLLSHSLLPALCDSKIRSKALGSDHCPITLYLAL
# Outline: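 qHTS, 1536-well. APE1 + cpd 15 min RT → 50 nM TAMRA/BHQ-2 THF-abasic dsDNA substrate → kinetic fluorescence, 3 reads/60 s; delta(read3−read1) = reaction progress. No-enzyme buffer = negative control.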
# [8] = Counterscreen for APE1 Inhibitors: Fluorescent Dye Displacement Validation Assay (AID 1707)
# Outline: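 Loss of Thiazole Orange fluorescence marks promiscuous DNA binders. The dye (250 nM) is mixed with 50 nM abasic-site dsDNA in pH7.5 Tris buffer containing MgCl2, then compounds are added and emission is read once.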
# [9] = target: Endonuclease 4 (Escherichia coli (strain K12)) (UniProt P0A6C1); experiment: Counterscreen for APE1 Inhibitors: qHTS Validation Assay for Inhibitors of Endonuclease IV (AID 1708)
# Outline: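 Enzyme (2 nM) + compound, 15 min RT; add 50 nM TAMRA/BHQ-2 THF-site dsDNA; kinetic read ex525/em598, 3 reads/60 s; activity = read 3 − read 1. Buffer Tris pH 7.5, 50 mM NaCl, 2 mM MgCl2, DTT, Tween-20.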
# [10] = qHTS for differential inhibitors of proliferation of Plasmodium falciparum line Dd2 (AID 1882); details: Potency: Plasmodium falciparum Dd2 proliferation inhibition; note: nearly all actives have a fitted effect of over 65% in size
# Outline: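 SYBR Green DNA fluorescence (ex 485, em 535 nm) after overnight lysis quantifies parasite growth; compound exposure lasted 72 h at 37 C on infected red cells at 2.5% hematocrit, 0.3% parasitemia (final). Artemisinin 0.29 uM and vehicle wells define normalization.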
# [11] = target: ATP-dependent DNA helicase Q1 (Homo sapiens) (UniProt P46063); experiment: qHTS Validation Assay for Inhibitors of RecQ-Like Dna Helicase 1 (RECQ1) (AID 2353)
# Sequence of ATP-dependent DNA helicase Q1 (Homo sapiens) (P46063 whole entry, looked up): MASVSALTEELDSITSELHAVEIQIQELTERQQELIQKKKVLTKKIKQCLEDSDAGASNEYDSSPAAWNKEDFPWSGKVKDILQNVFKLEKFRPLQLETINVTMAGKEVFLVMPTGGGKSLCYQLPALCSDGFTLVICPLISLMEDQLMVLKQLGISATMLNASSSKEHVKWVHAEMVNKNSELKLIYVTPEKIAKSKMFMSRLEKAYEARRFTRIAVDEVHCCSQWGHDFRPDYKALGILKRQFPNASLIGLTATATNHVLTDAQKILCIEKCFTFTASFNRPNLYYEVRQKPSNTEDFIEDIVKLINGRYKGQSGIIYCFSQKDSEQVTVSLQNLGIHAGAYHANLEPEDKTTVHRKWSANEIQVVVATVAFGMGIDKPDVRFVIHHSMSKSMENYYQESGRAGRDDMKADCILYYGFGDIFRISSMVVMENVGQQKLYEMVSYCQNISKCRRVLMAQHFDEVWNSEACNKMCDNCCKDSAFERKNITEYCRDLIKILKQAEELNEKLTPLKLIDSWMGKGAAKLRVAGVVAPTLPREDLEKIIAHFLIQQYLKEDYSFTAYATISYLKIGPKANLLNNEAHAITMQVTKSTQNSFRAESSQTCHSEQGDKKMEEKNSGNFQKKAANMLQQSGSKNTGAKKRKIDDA
# Outline: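 RECQ1T1 50 nM; forked duplex (20 bp + 30-nt ss tails) 200 nM, ATP 2 mM final; pH 8.0, 2 mM MgCl2, 2.5 ug/ml poly(dI-dC); 15 min compound preincubation; discontinuous kinetic read over 2 h at RT.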
# [12] = Validation screen for small molecules that induce DNA re-replication in MCF 10A normal breast cells (AID 463097); note: nearly all actives have a fitted effect of over 60% in size
# Outline: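 Image-based qHTS: normal breast cells are incubated with compound for 48 hr, stained with Hoechst, and scanned for total nuclear fluorescence. Compounds raising the fraction of nuclei with elevated DNA content count as re-replication inducers.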
# [13] = Quantitative high throughput screen for delayed death inhibitors of the malarial parasite plastid, 48 hour incubation (AID 488752); note: nearly all actives have a fitted effect of over 65% in size
# Outline: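 One-generation (48 h) growth assay: a decrease in luciferase signal from an integrated reporter in P. falciparum-infected red cells (0.1% parasitemia, 2% hematocrit) after compound exposure at 37 C indicates parasite inhibition.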
# [14] = target: M-phase phosphoprotein 8 (Homo sapiens) (UniProt Q99549); experiment: qHTS Validation Assay for Inhibitors for MPP8 Chromodomain Interactions with Methylated Histone Tails (AID 488949);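 note: 50 nM MPP8 with 50 nM peptide preformed then compounds added for 30 min; AlphaScreen signal from MPP8 chromodomain bound to biotinylated H3K9me3 peptide; top concentration of the series differs between compounds; nearly all actives have a fitted effect of over 55% in size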
# Sequence of M-phase phosphoprotein 8 (Homo sapiens) (Q99549 whole entry, looked up): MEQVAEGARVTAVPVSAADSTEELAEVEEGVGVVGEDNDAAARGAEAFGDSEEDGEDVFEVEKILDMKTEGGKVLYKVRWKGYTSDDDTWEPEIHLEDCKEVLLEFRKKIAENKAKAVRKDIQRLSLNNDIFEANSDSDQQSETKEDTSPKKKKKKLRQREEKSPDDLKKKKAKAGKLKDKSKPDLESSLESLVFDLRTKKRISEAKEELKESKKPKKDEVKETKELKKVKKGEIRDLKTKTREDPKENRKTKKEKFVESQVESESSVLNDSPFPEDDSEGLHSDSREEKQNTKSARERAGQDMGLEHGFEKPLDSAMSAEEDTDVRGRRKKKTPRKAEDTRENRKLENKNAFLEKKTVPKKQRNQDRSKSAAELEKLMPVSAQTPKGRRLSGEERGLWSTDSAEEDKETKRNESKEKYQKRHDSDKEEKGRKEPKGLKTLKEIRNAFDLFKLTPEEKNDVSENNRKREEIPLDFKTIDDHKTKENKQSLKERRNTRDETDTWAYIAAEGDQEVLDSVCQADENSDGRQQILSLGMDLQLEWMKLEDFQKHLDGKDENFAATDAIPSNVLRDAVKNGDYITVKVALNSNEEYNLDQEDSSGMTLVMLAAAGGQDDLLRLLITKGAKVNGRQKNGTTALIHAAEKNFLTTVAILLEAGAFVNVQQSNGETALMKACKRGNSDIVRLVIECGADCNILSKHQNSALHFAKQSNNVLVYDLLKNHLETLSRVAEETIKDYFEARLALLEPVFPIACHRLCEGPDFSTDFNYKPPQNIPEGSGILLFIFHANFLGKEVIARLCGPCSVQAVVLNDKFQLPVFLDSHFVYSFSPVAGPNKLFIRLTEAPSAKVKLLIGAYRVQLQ
# Outline: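 50 nM MPP8 + 50 nM b-H3K9me3 peptide, PBS pH 7.4/0.01% Tween-20, 30 min RT; + cpd 30 min RT; + AlphaScreen donor/Ni-chelate acceptor beads 10 ug/mL final, 30 min dark; luminescence read.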
# [15] = target: Transient receptor potential cation channel subfamily V member 1 (Homo sapiens) (UniProt Q8NER1); experiment: HTS Assay for Compounds that Act as Enhancers of the Vanilloid Receptor 1 (AID 488979)
# Sequence of Transient receptor potential cation channel subfamily V member 1 (Homo sapiens) (Q8NER1 whole entry, looked up): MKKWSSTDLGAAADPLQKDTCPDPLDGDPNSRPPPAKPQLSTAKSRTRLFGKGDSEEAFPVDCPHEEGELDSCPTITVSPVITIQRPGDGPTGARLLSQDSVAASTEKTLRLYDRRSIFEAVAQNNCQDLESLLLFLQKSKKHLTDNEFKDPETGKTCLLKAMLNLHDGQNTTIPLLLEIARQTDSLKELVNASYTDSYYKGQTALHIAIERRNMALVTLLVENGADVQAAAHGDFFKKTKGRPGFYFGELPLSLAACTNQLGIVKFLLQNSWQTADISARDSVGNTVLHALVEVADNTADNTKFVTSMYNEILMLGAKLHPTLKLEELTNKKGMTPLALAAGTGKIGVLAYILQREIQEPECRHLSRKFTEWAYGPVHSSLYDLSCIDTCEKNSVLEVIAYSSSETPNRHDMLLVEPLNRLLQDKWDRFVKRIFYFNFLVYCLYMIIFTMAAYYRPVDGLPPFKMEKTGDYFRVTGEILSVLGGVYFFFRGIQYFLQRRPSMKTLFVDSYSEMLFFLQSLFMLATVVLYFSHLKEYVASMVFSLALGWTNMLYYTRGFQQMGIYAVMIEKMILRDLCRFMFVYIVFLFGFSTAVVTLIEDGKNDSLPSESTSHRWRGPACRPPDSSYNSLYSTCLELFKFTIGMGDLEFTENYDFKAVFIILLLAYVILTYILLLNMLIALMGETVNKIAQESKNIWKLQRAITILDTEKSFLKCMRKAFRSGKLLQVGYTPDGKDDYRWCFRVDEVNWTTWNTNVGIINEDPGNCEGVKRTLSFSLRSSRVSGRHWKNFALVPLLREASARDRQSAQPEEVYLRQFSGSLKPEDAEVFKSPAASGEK
# Outline: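 TRPV1-expressing cells loaded with Fluo-8 calcium dye; compounds added and calcium influx read kinetically for 3 min (agonist phase), then capsaicin at EC20 added and read 2 min more for enhancement. Fluorescence ex 480/em 520 nm.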
# [16] = target: Galactokinase (Homo sapiens) (UniProt P51570); experiment: qHTS Validation Assay for Inhibitors of Human Galactokinase (GALK) (AID 493189)
# Sequence of Galactokinase (Homo sapiens) (P51570 whole entry, looked up): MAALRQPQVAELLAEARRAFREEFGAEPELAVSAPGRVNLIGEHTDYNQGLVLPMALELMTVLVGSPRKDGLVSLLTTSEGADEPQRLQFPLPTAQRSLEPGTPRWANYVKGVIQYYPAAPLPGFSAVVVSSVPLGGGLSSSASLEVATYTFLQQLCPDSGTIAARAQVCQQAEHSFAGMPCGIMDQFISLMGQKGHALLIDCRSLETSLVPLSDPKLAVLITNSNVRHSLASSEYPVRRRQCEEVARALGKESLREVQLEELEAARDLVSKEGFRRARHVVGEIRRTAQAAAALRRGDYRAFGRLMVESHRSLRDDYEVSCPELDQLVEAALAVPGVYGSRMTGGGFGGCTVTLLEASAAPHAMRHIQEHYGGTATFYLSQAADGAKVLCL
# Outline: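 5 nM GALK / 100 uM galactose / 35 uM ATP, 20 mM HEPES pH8.0, 5 mM MgCl2, 60 mM NaCl, 1 mM DTT, 0.01% BSA (final). RT 1 h; Kinase-Glo Plus luminescence.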
# [17] = Validation screen for small molecules that induce DNA re-replication in SW480 colon adenocarcinoma cells (AID 504364)
# Outline: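 Image-based DNA content read-out: Hoechst stain 40 min, total nuclear fluorescence intensity (ex 405 nm, em 500-530 nm) after 48 h compound exposure of 250 SW480 cells/well at 37 C, 5% CO2, versus DMSO vehicle.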
# [18] = target: Glutathione peroxidase 1 (Homo sapiens) (UniProt P07203); experiment: Primary qHTS Assay for Inhibitors of Recombinant Selenoprotein Glutathione Peroxidase 1 (GPX1) (AID 1845191); note: nearly all actives have a fitted effect of over 65% in size
# Sequence of Glutathione peroxidase 1 (Homo sapiens) (P07203 whole entry, looked up): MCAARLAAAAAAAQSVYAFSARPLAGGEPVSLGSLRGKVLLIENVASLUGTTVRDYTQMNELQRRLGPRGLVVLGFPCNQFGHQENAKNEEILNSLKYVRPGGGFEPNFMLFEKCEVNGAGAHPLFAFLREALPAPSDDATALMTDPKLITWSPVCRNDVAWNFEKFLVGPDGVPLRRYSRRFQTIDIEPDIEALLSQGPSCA
# Outline: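 GPX1 10 nM, GR 100 nM, GSH 1 mM, NADPH 0.5 mM, CHP 0.5 mM (final). 30-min cpd preincubation, RT. Ex340/Em450 read t=0, t=15 min.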
# [19] = target: Phospholipid hydroperoxide glutathione peroxidase GPX4 (Homo sapiens) (UniProt P36969); experiment: Primary qHTS Assay for Inhibitors of Recombinant Selenoprotein Glutathione Peroxidase 4 (GPX4) (AID 1845192); details: outcome: dose series up to 50 µM unless noted; note: nearly all actives have a fitted effect of over 65% in size
# Sequence of Phospholipid hydroperoxide glutathione peroxidase GPX4 (Homo sapiens) (P36969 whole entry, looked up): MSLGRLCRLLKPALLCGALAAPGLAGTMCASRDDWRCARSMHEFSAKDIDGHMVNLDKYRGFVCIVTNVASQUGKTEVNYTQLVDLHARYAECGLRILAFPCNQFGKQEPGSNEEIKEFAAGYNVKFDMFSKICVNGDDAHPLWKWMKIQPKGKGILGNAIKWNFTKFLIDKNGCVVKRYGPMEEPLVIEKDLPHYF
# Outline: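 qHTS, GR-coupled: GPX4 200 nM + cpd 30 min RT → GSH 1 mM, NADPH 0.5 mM, GR 100 nM → CHP 0.5 mM start; fluor 340/450 at t0 and t15 min; no-enzyme wells as control.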
# [20] = measured here: PEO1 parental Z-AUC
# [21] = measured here: cell count channel max response
# [22] = measured here: lipid channel max response
smiles,measurement,setting,value
COc1nnc2ccc(N3CCC(c4ccc(OCCN5CCN(C)C(=O)[C@H]5C)cc4)CC3)nn12,Potency,[1],66.1 nM (active)
same,Potency,[2],52.5 nM (active)
same,Potency,[3],195 nM (active)
same,Z-AUC,[3]; [20],-1.72
same,Z-AUC,[3]; measured here: PEO4 Z-AUC,-1.83
same,"activity change, negative = inhibition",[4]; Viability,14.1% (inactive)
NC(=O)C1=CN(C2OC(COP(=O)(O)OP(=O)(O)OC[C@H]3O[C@@H](n4cnc5c(N)ncnc54)[C@H](OP(=O)(O)O)[C@H]3O)C(O)C2O)C=CC1 (some centres not stated),outcome,[5],inactive
same,"activity change, negative = inhibition",[6],-2.12% (inactive)
same,max response,[6]; [21],-24.1%
same,max response,[6]; [22],-21.9%
same,Potency,[7],inactive
same,Potency,[8],inactive
same,outcome,[9],inactive
same,Potency,[10],inactive
same,Potency,[11],inactive
same,outcome,[12],inactive
same,Potency,[13],inactive
same,Potency,[14],inactive
same,outcome,[15],inactive
same,outcome,[16],inactive
same,outcome,[17],inactive
CN1C(=O)CCC1c1cccnc1 (configuration not stated),outcome,[5],inactive
same,"activity change, negative = inhibition",[6],10.8% (inactive)
same,max response,[6]; [21],-1.85%
same,max response,[6]; [22],10.6%
same,Potency,[7],inactive
same,Potency,[8],inactive
same,outcome,[9],inactive
same,Potency,[10],inactive
same,Potency,[11],inactive
same,outcome,[12],inactive
same,Potency,[13],inactive
same,Potency,[14],inactive
same,outcome,[15],inactive
same,outcome,[16],inactive
same,outcome,[17],inactive
Cc1c(C(=O)Nc2ccc(Oc3ccnc4[nH]cc(-c5ccccc5)c34)c(F)c2)c(=O)n(-c2ccc(F)cc2)n1C,Potency,[2],1860 nM (active)
same,Potency,[18],inactive
same,Potency,[19],inactive
same,Z-AUC,[3],0.886 (inactive)
same,Z-AUC,[3]; [20],0.825
same,Z-AUC,[3]; measured here: PEO4 Z-AUC,0.513
same,"activity change, negative = inhibition",[4]; Viability,-7.02% (inactive)
CN(C)Cc1ccc(S(=O)(=O)n2ccc(/C=C/C(=O)NO)c2)cc1,Potency,[1],1860 nM (active)
same,Potency,[18],inactive
same,Potency,[19],inactive
same,Z-AUC,[3],0.736 (inactive)
same,Z-AUC,[3]; [20],1.02
same,Z-AUC,[3]; measured here: PEO4 Z-AUC,1.35
same,Potency,[4]; HiBiT,7010 nM (active)
same,"activity change, negative = inhibition",[4]; Viability,-5.13% (inactive)
CC/C(=C(/c1ccc(O)cc1)c1ccc(OCCNC)cc1)c1ccccc1,Potency,[1],33200 nM (active)
same,Potency,[18],inactive
same,Potency,[19],inactive
same,Z-AUC,[3],0.452 (inactive)
same,Z-AUC,[3]; [20],0.257
same,Z-AUC,[3]; measured here: PEO4 Z-AUC,-0.283
same,"activity change, negative = inhibition",[4]; HiBiT,-7.57% (inactive)
same,"activity change, negative = inhibition",[4]; Viability,-19.4% (inactive)
O=C(O)CC[C@H](NC(=O)c1ccccc1C(=O)O)C(=O)O,outcome,[5],inactive
same,"activity change, negative = inhibition",[6],-0.627% (inactive)
same,max response,[6]; [21],34.2%
same,max response,[6]; [22],31.2%
same,Potency,[7],inactive
same,Potency,[8],inactive
same,outcome,[9],inactive
same,Potency,[10],inactive
same,Potency,[11],inactive
same,outcome,[12],inactive
same,Potency,[13],inactive
same,Potency,[14],inactive
same,outcome,[15],inactive
same,outcome,[16],inactive
same,outcome,[17],inactive
Nc1nc(Nc2ccccc2)nc2c1ncn2[C@@H]1O[C@H](CO)[C@H](O)[C@H]1O,outcome,[5],inactive
same,"activity change, negative = inhibition",[6],-0.104% (inactive)
same,max response,[6]; [21],-25.4%
same,max response,[6]; [22],-24.2%
same,Potency,[7],inactive
same,Potency,[8],inactive
same,outcome,[9],inactive
same,Potency,[11],inactive
same,outcome,[12],inactive
same,Potency,[13],inactive
same,Potency,[14],inactive
same,outcome,[15],inactive
same,outcome,[16],inactive
same,outcome,[17],inactive
Nc1nc(SCc2ccc([N+](=O)[O-])cc2)c2ncn([C@@H]3O[C@H](CO)[C@H](O)[C@H]3O)c2n1,outcome,[5],inactive
same,"activity change, negative = inhibition",[6],-2% (inactive)
same,max response,[6]; [21],-35.2%
same,max response,[6]; [22],-38%
same,Potency,[7],inactive
same,Potency,[8],inactive
same,outcome,[9],inactive
same,Potency,[11],inactive
same,outcome,[12],inactive
same,Potency,[13],inactive
same,Potency,[14],inactive
same,outcome,[15],inactive
same,outcome,[16],inactive
same,outcome,[17],inactive

# Reference: PubChem BioAssay (NCATS)
